Compound activity as filed in PubChem BioAssay.
A selection: hits, their analogues and other compounds. The true share with any hit is near 12%.
LASV entry inh = blocks Lassa virus binding to or entry into cells. Lassa virus pseudotype entry inhibition, cell reporter. Potency, µM (series often up to 37.9 µM), for inactives: top-dose activity change, negative = inhibition, actives largely listed as inhibitors. 300,000 compounds, 1.2% hits; calls by dose curve; tested in HEK293 cells; further: potency means the concentration at half of the fitted maximal effect; on the % scale 0 is the no-effect control and ±100 the full control effect; nearly all actives have a fitted effect of over 50% in size
Shiga inhibitor = inhibitors of Shiga toxin in Vero cells. Vero cells, Shiga toxin protein synthesis inhibition reporter. inhibition, % at 38.7 µM. 290,000 compounds, 9.2% hits. AID 2315; in the data active means inhibition mostly above about 28%, no sharp cut-off; inactive means mostly below about 43%; further: 0% is about no effect
Marburg entry inh = blocks Marburg virus binding to or entry into cells. 300,000 compounds, 1.8% hits. Marburg virus pseudotyped entry inhibition, cell reporter. Potency, µM (titrated, usually from 37.8 µM), without a hit: at the highest dose activity change, negative = inhibition, most hits filed as inhibitors; calls by dose curve; tested in HEK293 cells; further: potency means the concentration at half of the fitted maximal effect; on the % scale 0 is the no-effect control and ±100 the full control effect
CHX counter = affects cycloheximide protein synthesis inhibition readout, counter-screen. AID 2314. cell reporter, cycloheximide protein synthesis inhibition counterscreen. max response, %. 300,000 compounds, 12% hits; in the data active means max response mostly above about 13%, no sharp cut-off; inactive means mostly below about 14%; further: read at 38.3 µM for the half of the compounds with a filed dose; 0% is about no effect
An asterisk follows results filed as active; ! = not active in a repeat; [ ] = dose if it differs, or a comment.

For O=C(Cc1cn(Cc2cccc(Cl)c2)c2ccccc12)N1CCCCCC1 the results were LASV entry inh inconclusive, Shiga inhibitor -13.0, Marburg entry inh inconclusive and CHX counter -1.8.
For Cc1ccnc(SCc2ccc(C(=O)O)cc2)n1 the results were LASV entry inh 17.3%[46.1 µM], Shiga inhibitor -8.9, Marburg entry inh 18.4%[46.1 µM] and CHX counter -2.3.
Cn1c(SCc2ccc3c(c2)OCO3)nnc1-c1ccccc1 was read as LASV entry inh 24.7%, Shiga inhibitor 21.9*, Marburg entry inh 10.7%[46.1 µM] and CHX counter 15.5*.
For CC(=O)c1ccc(N2CCN(C(=O)c3ccco3)CC2)c(F)c1 the results were LASV entry inh -2.5%, Shiga inhibitor 58.6*, Marburg entry inh inconclusive and CHX counter 48.4*.
Screening O=C(NCc1cccs1)C1CCC(=O)N(Cc2cccc(C(F)(F)F)c2)C1 (configuration not stated) returned LASV entry inh inconclusive, Shiga inhibitor 7.6, Marburg entry inh 5.6% and CHX counter 38.9*.
CCSc1nnc(NC(=O)CSc2nc3c(cc2C#N)CCCC3)s1 was read as LASV entry inh inconclusive, Shiga inhibitor 25.1, Marburg entry inh inconclusive and CHX counter 20.7.
For Cc1ccc(C)c(N2CCN(C3=C(c4ccccc4)C(=O)c4ccccc43)CC2)c1 the results were LASV entry inh 5.3%[46.1 µM] and Marburg entry inh 0.0%[46.1 µM].
For Cc1cc(NCc2ccccc2)n2ncnc2n1 the results were Shiga inhibitor -4.7 and CHX counter -2.9.
`Cc1ccc(NC(=O)NCCN2CCCCC2)cc1C` gave Shiga inhibitor 18.9 and CHX counter 8.1.
For COc1ccc(-c2nnc(SCC3CCCO3)n2C)cc1 (configuration not stated) the results were LASV entry inh -4.1%, Shiga inhibitor 61.5, Marburg entry inh inconclusive and CHX counter 37.8*.
For Cc1ccc(NC(=O)/C=C/c2ccc3c(c2)OCO3)cc1S(=O)(=O)N1CCOCC1 the results were LASV entry inh inconclusive, Shiga inhibitor 3.1, Marburg entry inh inconclusive and CHX counter 13.0*.
Cc1cccc(C(=O)OCc2cc(=O)n3nc(C4CC4)sc3n2)c1 was read as LASV entry inh 15.4%[46.1 µM].
`c1ccc(-c2csc3ncnc(NCc4ccccn4)c23)cc1` gave Shiga inhibitor -5.8 and CHX counter -3.4.
CC(C)Cc1cc(C(=O)Nc2cccnc2)no1 was read as Shiga inhibitor 111.2* and CHX counter 35.4*.
CCOc1ccccc1Nc1nc(N)nc(CSc2nccc(C)n2)n1 was read as LASV entry inh -4.3%, Shiga inhibitor -12.2, Marburg entry inh -2.0% and CHX counter -1.6.
`COc1cc2ccccc2cc1C(=O)NCC(c1cccs1)N(C)C` (configuration not stated) gave LASV entry inh inconclusive, Shiga inhibitor 87.3*, Marburg entry inh inconclusive and CHX counter 36.8*.
For O=C(Nc1ccc2c(c1)OCO2)c1ccc(NC2CC2)c([N+](=O)[O-])c1 the results were LASV entry inh inconclusive, Shiga inhibitor 102.4*, Marburg entry inh -23.9% and CHX counter 26.3*.
Screening CCOC(=O)c1sc(=NC(=O)c2ccc(C)c(C)c2)n(C)c1C returned LASV entry inh 38.2%, Shiga inhibitor 67.4*, Marburg entry inh inconclusive and CHX counter 63.0*.
`O=C(Nc1nc(-c2ccc(F)cc2)cs1)c1cccc(N2C(=O)CCC2=O)c1` gave LASV entry inh inconclusive, Shiga inhibitor 17.5, Marburg entry inh 7.3% and CHX counter 15.7*.
Screening Cc1cc(C(=O)N/N=C/c2cccc([N+](=O)[O-])c2)c(C)n1-c1ccccc1 returned LASV entry inh -1.3%, Shiga inhibitor 86.5*, Marburg entry inh inconclusive and CHX counter 43.0*.
Oc1cc2c(cc1O)C(c1ccccc1)CNCC2 (configuration not stated) was read as LASV entry inh inconclusive and Marburg entry inh 15.8µM*!.
For COc1cccc(NC(=O)Nc2cccnc2)c1 the results were Shiga inhibitor 5.8 and CHX counter 13.8*.
COC(=O)c1ccc(COc2ccc(/C=C(\C#N)c3nc4ccccc4[nH]3)cc2OC)o1 was read as LASV entry inh -26.8%, Shiga inhibitor 81.3*, Marburg entry inh -12.6% and CHX counter 32.6*.
`C/C(=N/NC(=O)Cc1ccccc1)c1ccc(C)s1` gave LASV entry inh inconclusive, Shiga inhibitor -27.9, Marburg entry inh inconclusive and CHX counter 25.4*.
C/C(=N\Nc1ccc(C(=O)O)cc1)c1ccc2c(c1)Nc1ccccc1S2 was read as LASV entry inh inconclusive, Shiga inhibitor 48.0*, Marburg entry inh inconclusive and CHX counter 68.5*.
`O=C(/C=C/c1ccccc1)NC(N1CCOCC1)C(Cl)(Cl)Cl` (configuration not stated) gave LASV entry inh -2.8%, Shiga inhibitor 41.8, Marburg entry inh -6.6%[46.1 µM] and CHX counter 29.7*.
